This experiment has as its system VDR:RXRa (NR concentration 270 nM, RXRa partner concentration 90 nM). Briefly: PBM binding z-score (relative to random genomic background probes); higher = stronger binding; sequences stand for … in GC…GCGATTGACAGCGTAGAATGAAGG
On the procedure: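 Protein-binding microarray (Agilent 4x180K custom design, double-stranded 60-nt probes: 5' GC cap, 34-nt variable region, 24-nt constant primer region; full probe sequence given). Purified or IVT nuclear receptor:RXRα heterodimers (3:1 NR:RXRα, mostly 270:90 nM) or homodimers were incubated for 1 h in PBS with 2% milk and no ligand, then detected with Alexa488 antibodies. Fluorescence from o1-orientation probes (~5 replicates averaged) was converted to z-scores against 500 random hg19 background probes. Variable regions are seed direct-repeat (DR0–DR5) sites, all their single-nucleotide variants and half-site ablations.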
In the case of AGAATGAGGTTACCAAAGATCAGGGGAACGCTTG, the PBM binding z-score was determined as 1.49. On to CCTAGCAGGCCAACCTGGGTCACTCAAGGCTTGA, for which the PBM binding z-score is 1.15. CCTACTGGCCCAAGGTCATTGATCAGTCAAAGCA registered a PBM binding z-score of 3.26. In the case of ATCTCTAGATAAAAGTTCAGTGAATCCCGAGGAT, the PBM binding z-score came out at 0.828. In turn, AGTCCAAGTTCATCTAGGTAACGTAAGATATGCT registered a PBM binding z-score of 4.48. Consider TCTCGGAGGACACGAAAGGTCAGACCTCGACATC, for which the PBM binding z-score is 3.52. The same measure for ATCTGTAGGTAAAAGTTCAGTGAATCCCGAGGAT: 1.27. In turn, GCTCGGAGGACAAGGTCCGAGCTTTGTCCGTAGA came in with a PBM binding z-score of -0.684. The same measure for CCTACTAGGCCAAAAAGGTCATTGATGCCGATAA: 5.16. CGTCCAAGGTGAAAGGTCAGTGAAGAGATGACGG came in with a PBM binding z-score of 3.69. As to ACTAGCAGGCCAAGGGGCACTCAAGATTAGTCCG, the PBM binding z-score is -0.375. Regarding ACTAGCAGGCCATGGGTCACTCAAGATTAGTCCG, the PBM binding z-score stood at 0.6. For AGAATGAGGATATTAAGATCAGGGAATTGCGGTC, the PBM binding z-score was -0.178. In the case of TCTGCTAGGTGAGTTGGTCAGCTAACGAGCTGCC it was -0.769; in that of CCTCGGAGTACAGAAGGTCAGAGCTGTCCGCTTT, 1.64; in that of TATACAGGGTCAAAGGACAGAGTACGAATGTCGA, 4.6. Sequence TCTTGTAGATCAGCAAGTTAAGAAAGCTGGCCAA gave a PBM binding z-score of 0.28. In the case of AGTCAAAGTGCACTAGGTAACGTAAGATTCAGCT, the PBM binding z-score was 0.166. CAAACTAGGACACCGGAAGGTCAAAGTCCGCATG showed a PBM binding z-score of 3.3. Take AGTCAAAGTTCACTAGCTAACGTAAGATTCAGCT: the PBM binding z-score came to 3.66. Sequence CTCGAAAGGTCGTGCTCAGGTGCGTATACCAAAC yielded a PBM binding z-score of 3.57. The same measure for TCTTGTAGATCAAAGGTTAACAAAGCCGAAGCCT: 2.09. Sequence GGAATGAGGGCAAGTTGATAGCAGAGTTTGATGG returned a PBM binding z-score of 1.18. For the sequence CATACTGGGCCACGAAAGGTCATTGATTCAGTGA, the PBM binding z-score was found to be 4.3. The same measure for GCTTACGGGTCAACGGTTATAGCATGAATAGAAT: 3.88.

CCTCGGAGAACAACAGGAGGTCAGAGCTGCCAGA registered a PBM binding z-score of 1.47.

In turn, GGAACGAGGGCAAGTTGATAGCCGAGTTTGATGG came in with a PBM binding z-score of 1.04. GCAAATAGGTAATACAAGGTGAAAGTCCGATTGT came in with a PBM binding z-score of 0.551. Regarding ACTATTAGTTGACTTCGGGCAACCGATACGACGC, the PBM binding z-score was found to be 0.179. With CAGCCTAGGTCAGCGCCAGTATAGGAGGAACGTT, the PBM binding z-score amounted to 0.303. In the case of CCTTACGGGTCAAGATTATAGCACGGGTGGTACG it was 2.9; in that of TCTATTAGTGGATTAGGGCAACCGAAACAGCGGA, 0.547; in that of TCAGACAGGTGAAGGTAACTCACGTACGCAGTCG, 0.473. Regarding CCTCGGCGGACAACAGGAGGTCAGAGCTGCCAGA, the PBM binding z-score was 0.818. With CCTACTGGGCCATTCAGAGGTCGTTGATCATATG, the PBM binding z-score is 1.49. TTGCCTAGGTCATGGGCCAGTATACCACGCGAAC had a PBM binding z-score of 2.21. Consider CCTTACGGGTAACTGACAGGTTATAGCATTTGGA, for which the PBM binding z-score amounted to 0.0689. CCTACTGGGCCACGAAATGTCATTGATTCAGTGA registered a PBM binding z-score of -0.452. Turning to TAGCCTAGCTCAGATCGGGCCAGTATACGCTATA, the PBM binding z-score is -0.94.

ATCTCTAGGTAACAGGTTCAGTGAAAGAGAGGAC: the PBM binding z-score amounted to 1.95.

Source of the values: the supplement of paper PMC6555819.
